Source: PubChem BioAssay (NCATS)
Values joined by “and” are separate entries in the source; they are usually repeats but may differ in a detail not shown here. Identical values can stand only once. Inconclusive results are not listed. More than one record can exist for a structure, and the calls need not agree. Active and inactive are the calls of the source. The call rests on the fitted dose curve; in most records, active means well fitted inhibition curve with a large enough effect; inconclusive means small, poorly fitted or top-dose-only effect; inactive means flat fitted curve, though single readings scatter.

Key:
W2 = experiment: qHTS profiling for inhibitors of Plasmodium falciparum proliferation (AID 504749); conditions: P. falciparum in erythrocytes, SYBR Green DNA, 72 h; series mostly up to 28.7 µM
Method in brief: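 Quantitative HTS: compounds pinned into medium, infected erythrocytes added (0.3% parasitemia, 2.5% hematocrit), 72 h culture at 37 C under 5% CO2. Saponin/Triton lysis with SYBR Green I, overnight RT, then fluorescence read.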

CRL-7250 = normal cell line; experiment: Cytotoxic Profiling of Annotated Libraries Using Quantitative High-Throughput Screening (AID 1296008); conditions: Five cell lines viability, CellTiter-Glo ATP luminescence, 48-72 h; max response: hits give low values; on max response: on the % scale 0 is the no-effect control and ±100 the full control effect
Method in brief: (§1)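 Compounds were pin-transferred onto cells and incubated 48 or 72 hr at 37 degree Celsius, 95% humidity. CellTiter-Glo was added, plates sat 10 min at room temperature, then ATP-coupled luminescence was imaged as the viability read-out.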

HaCat [1] = experiment: as above; conditions: Five cell lines viability, CellTiter-Glo ATP luminescence, 48-72 h; max response: hits give low values
Method in brief: as §1

KB-3-1 = experiment: as above; conditions: Five cell lines viability, CellTiter-Glo ATP luminescence, 48-72 h; max response: hits give low values
Method in brief: as §1

NIH3T3 = experiment: as above; conditions: Five cell lines viability, CellTiter-Glo ATP luminescence, 48-72 h; max response: hits give low values
Method in brief: as §1

MCC-13 = experiment: qHTS assay to identify novel small-molecules to repurpose for Merkel cell carcinoma treatment (AID 1296009); conditions: MCC and control cell lines, CellTiter-Glo viability, 72 h; series mostly up to 46 µM
Method in brief: (§2)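 Viability readout: ATP luminescence (CellTiter-Glo) after 72 hr drug exposure at 37 degree celsius. Dose-response format was 8 points for NPC and 11 points for MIPE; data normalized to in-plate controls.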

HACAT [2] = experiment: as above; conditions: MCC and control cell lines, CellTiter-Glo viability, 72 h; series mostly up to 44.8 µM
Method in brief: as §2

HEK293 = experiment: Cytotoxic Profiling of Annotated Libraries Using Quantitative High-Throughput Screening (AID 1296008); conditions: Five cell lines viability, CellTiter-Glo ATP luminescence, 48-72 h; max response: hits give low values; on max response: on the % scale 0 is the no-effect control and ±100 the full control effect
Method in brief: as §1

MCC-26 = experiment: qHTS assay to identify novel small-molecules to repurpose for Merkel cell carcinoma treatment (AID 1296009); conditions: MCC and control cell lines, CellTiter-Glo viability, 72 h; series mostly up to 46 µM
Method in brief: as §2

HEK293T = experiment: as above; conditions: MCC and control cell lines, CellTiter-Glo viability, 72 h; at 44.8 µM (top of the series) unless noted
Method in brief: as §2
Further: nearly all actives have a fitted effect of over 60% in size.
Potency means the concentration at half of the fitted maximal effect.

O=C(Nc1ccc([N+](=O)[O-])cc1Cl)c1cc(Cl)ccc1O
active: Potency (W2) 953 nM

CCOC(=O)c1ncn2c1CN(C)C(=O)c1cc(F)ccc1-2
inactive: Potency (W2)

OCCN1CCN(CCCN2c3ccccc3Sc3ccc(C(F)(F)F)cc32)CC1
active: Potency (W2) 1510 nM | Potency (KB-3-1) 20.6 µM | Potency (NIH3T3) 13.2 µM
inactive: max response (CRL-7250) 1.65% | max response (HaCat [1]) -28.3% and -6.1% | Potency (MCC-13)

CN1CCC(=C2c3ccccc3CC(=O)c3sccc32)CC1
active: Potency (W2) 1200 nM
inactive: max response (CRL-7250) 4.7% and -3.04% | max response (HaCat [1]) 0.22% | outcome (HaCat [1]) | max response (KB-3-1) -4.06% | max response (NIH3T3) -5.39% | outcome (NIH3T3) | outcome (HACAT [2]) | Potency (MCC-13)

O=C1c2c(O)ccc(O)c2C(=O)c2c(NCCNCCO)ccc(NCCNCCO)c21
active: Potency (W2) 1810 nM | Potency (CRL-7250) 4.18 µM and 1.68 µM | Potency (HEK293) 37.2 nM and 15 nM | Potency (HaCat [1]) 264 nM | Potency (KB-3-1) 0.296 µM | Potency (NIH3T3) 59 nM and 21.1 nM | Potency (MCC-13) 935 nM and 750 nM | Potency (MCC-26) 1.87 µM and 596 nM

COc1cc2c(c(OC)c1OC)-c1ccc(OC)c(=O)cc1[C@@H](NC(C)=O)CC2
active: Potency (HEK293) 18.8 nM | Potency (KB-3-1) 23.1 nM and 1 nM | Potency (MCC-13) 11.8 nM
inactive: max response (HEK293) -105% | max response (HaCat [1]) -4.55% and -18.6% | max response (NIH3T3) -60%

CN(C)C(=O)C(CCN1CCC(O)(c2ccc(Cl)cc2)CC1)(c1ccccc1)c1ccccc1
inactive: max response (CRL-7250) -63.2% | Potency (MCC-13)
active: Potency (HEK293) 13.2 µM and 10.6 µM | Potency (KB-3-1) 20.9 µM

C[C@@H]1CC(=O)NN=C1c1ccc(NN=C(C#N)C#N)cc1
inactive: outcome (CRL-7250) | max response (HaCat [1]) -5.36% and -8.18% | max response (KB-3-1) -4.37% | Potency (MCC-13) | Potency (MCC-26)
active: Potency (HaCat [1]) 18700 nM

OCCN(CCO)c1nc(N2CCCCC2)c2nc(N(CCO)CCO)nc(N3CCCCC3)c2n1
inactive: outcome (HACAT [2]) | Potency (MCC-13)

COc1ccccc1OCC(O)CN1CCN(CC(=O)Nc2c(C)cccc2C)CC1 (stereo unspecified)
inactive: Potency (W2) | max response (HEK293) 1.75% | outcome (HEK293) | max response (HaCat [1]) -0.555% | outcome (HaCat [1]) | max response (KB-3-1) 4.47% and -3.97% | max response (NIH3T3) -5.09% | outcome (NIH3T3) | outcome (HACAT [2]) | outcome (HEK293T) | Potency (MCC-13) | Potency (MCC-26)

CC[C@@]1(O)C(=O)OCc2c1cc1n(c2=O)Cc2cc3c(CN(C)C)c(O)ccc3nc2-1
active: Potency (W2) 5360 nM | Potency (CRL-7250) 7.5 µM and 14.8 µM and 6.51 µM | Potency (HEK293) 372 nM and 517 nM | Potency (HaCat [1]) 1.05 µM and 1.46 µM | Potency (KB-3-1) 5.9 µM and 3.26 µM | Potency (NIH3T3) 1.68 µM and 1.32 µM and 2.06 µM | Potency (MCC-13) 94.4 nM and 132 nM | Potency (MCC-26) 94.4 nM and 418 nM

COc1ccccc1N1CCN(CC(O)COc2cccc3ccccc23)CC1 (stereo unspecified)
inactive: max response (CRL-7250) 4.67% | max response (HaCat [1]) 3.01% | max response (KB-3-1) 9.55% | max response (NIH3T3) 0.0963% | Potency (MCC-13)

CN1C(C(=O)Nc2ccccn2)=C(O)c2ccccc2S1(=O)=O
inactive: Potency (W2) | max response (CRL-7250) -1.73% and 2.62% | max response (HEK293) 3.98% | max response (HaCat [1]) 0.638% and -49.2% | max response (KB-3-1) -1.54% and -11.4% | max response (NIH3T3) 1.34% | Potency (MCC-13) | Potency (MCC-26)
